Where a name gives a salt, the structure may show the parent alone. Unmarked numbers belong to inactive results.
test system: primary human hepatic stellate cells (donor 1); assay: COL1A1 mRNA fold change vs DMSO (normalised to PSMB2); higher = more COL1A1 expression, active = hit call of the paper; settings: 48 h
Method: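 Secondary qRT-PCR screen in primary human HSCs (donor 1), 384-well plates, with compounds dispensed in quadruplicate and incubated for 48 h. Cells-to-CT lysates were used for multiplexed TaqMan qPCR of ACTA2 or COL1A1 with PSMB2 as reference. Fold changes versus DMSO come from a linear model (Ct_gene ~ Ct_PSMB2 + plate + chemical). A hit is defined as COL1A1 and ACTA2 FC <0.5 (FDR <0.05) with PSMB2 between 0.2 and 2.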

SMILES	COL1A1 mRNA fold change
CNCCCC12CCC(c3ccccc31)c1ccccc12 [Maprotiline hydrochloride] (33.3333 µM)	0.0732 (active)
CS(=O)(=O)CCNCc1ccc(-c2ccc3ncnc(Nc4ccc(OCc5cccc(F)c5)c(Cl)c4)c3c2)o1 (6.66667 µM)	1.41
CN(C)CCC(c1ccc(Br)cc1)c1ccccn1 (stereo not given) [Brompheniramine maleate] (33.3333 µM)	0.705
C[C@@H](CN1CCC(n2c(=O)[nH]c3cc(Cl)ccc32)CC1)NC(=O)c1ccc2ccccc2c1 (33.3333 µM)	0.19
Cc1ccc(NC(=O)C(C)C)cc1C1CCN(Cc2ccc(Oc3ccc(F)c(F)c3)cc2)CC1 (33.3333 µM)	0.0966
CN1CCC(=C2c3ccccc3C=Cc3ccccc32)CC1 [Cyproheptadine] (33.3333 µM)	0.078 (active)
Cc1cccc(Nc2nc(-c3ccncc3)cs2)c1 (11.1 µM)	0.552
CC[C@@H]1C(=O)N(C)c2cnc(Nc3ccc(C(=O)NC4CCN(C)CC4)cc3OC)nc2N1C1CCCC1 (33.3333 µM)	0.0466
CNCCC(Oc1ccc(C(F)(F)F)cc1)c1ccccc1 (stereo not given) [Fluoxetine hydrochloride] (33.3333 µM)	0.114 (active)
COc1cc2nc(N3CCCN(C)CC3)nc(NC3CCN(Cc4ccccc4)CC3)c2cc1OC (3.33333 µM)	0.0424 (active)
CCN(CC)CCNC(=O)c1c(C)[nH]c(/C=C2\C(=O)Nc3ccc(F)cc32)c1C (6.66667 µM)	0.664
Cn1cc(C2=C(c3ccc(Cl)cc3Cl)C(=O)NC2=O)c2ccccc21 (33.3333 µM)	2.59
NC[C@@H]1O[C@H](C23CC4CC(CC(C4)C2)C3)Cc2c1ccc(O)c2O (33.3333 µM)	0.136
Cc1nc(Nc2ncc(C(=O)Nc3c(C)cccc3Cl)s2)cc(N2CCN(CCO)CC2)n1 (33.3333 µM)	0.446 (active)
N=C(N)SCCc1ccc(OCc2ccc([N+](=O)[O-])cc2)cc1 [KB-R7943 mesylate] (33.3333 µM)	0.168 (active)
c1cc(OCCN2CCCCC2)cc(-c2n[nH]c3ccc(-c4nnc[nH]4)cc23)c1 (33.3333 µM)	0.105 (active)
CN1CCN(C2=Cc3ccccc3Oc3ccc(Cl)cc32)CC1 (33.3333 µM)	0.416 (active)
CCOC(=O)C1=C(COCCN)NC(C)=C(C(=O)OC)C1c1ccccc1Cl (stereo not given) (33.3333 µM)	0.437 (active)
CNCCCC1c2ccccc2C=Cc2ccccc21 [Protryptyline hydrochloride] (22.2333 µM)	0.548
COC(=O)N[C@H](C(=O)N1CCC[C@H]1c1ncc(-c2ccc(-c3ccc(-c4cnc([C@@H]5CCCN5C(=O)[C@@H](NC(=O)OC)C(C)C)[nH]4)cc3)cc2)[nH]1)C(C)C (33.3333 µM)	0.0176

SMILES	COL1A1 mRNA fold change
O=C(c1ccc(/C=C/c2n[nH]c3ccccc23)cc1)N1CCNCC1 (33.3333 µM)	0.0707
CN1CCCN(C(c2ccccc2)c2ccc(Cl)cc2)CC1 (stereo not given) [Homochlorcyclizine dihydrochloride] (33.3333 µM)	0.0131 (active)
CC#CCOC(=O)c1c(C)nc2sc3c(c2c1N)CCC(O)C3 (stereo not given) (33.3333 µM)	2.5
CCc1cc2c(cc1CC)CC(NC[C@H](O)c1ccc(O)c3[nH]c(=O)ccc13)C2 [Indacaterol Maleate] (33.3333 µM)	0.0797 (active)
COC(=O)C[C@](O)(CCCC(C)(C)O)C(=O)O[C@@H]1C(OC)=C[C@]23CCCN2CCc2cc4c(cc2[C@H]13)OCO4 [Homoharringtonine] (33.3333 µM)	0.0354 (active)
CCCCCCCCCCCCC/C=C/[C@@H](O)[C@H](CO)N(C)C [N,N-Dimethylsphingosine] (3.33333 µM)	0.928
CCCCCCCCCCCCCCCCn1cc[n+](Cc2ccccc2)c1C (11.1 µM)	0.155
C#CC1(O)CC[C@H]2[C@@H]3CCC4=CC(=O)CC[C@@H]4[C@H]3CC[C@@]21CC (stereo not given in full) [Norgestrel] (21.3333 µM)	1.14
NC1(c2ccc(-c3nc4ccn5c(=O)[nH]nc5c4cc3-c3ccccc3)cc2)CCC1 (11.1 µM)	0.184
CCCCc1oc2ccccc2c1C(=O)c1cc(I)c(OCCN(CC)CC)c(I)c1 (33.3333 µM)	0.057 (active)
c1ccc2c(NCCCCCCCNc3c4c(nc5ccccc35)CCCC4)c3c(nc2c1)CCCC3 [bis(7)-Tacrine] (3.33333 µM)	0.0304 (active)
CNC(=O)[C@@H](Cc1ccccc1)N(C)C(=O)[C@@H](Cc1ccc2ccccc2c1)N(C)C(=O)/C=C/CC(C)(C)N [Tabimorelin] (33.3333 µM)	0.935
[O-][S+](c1ccccc1)c1ccc2nnnn2n1 (stereo not given) (33.3333 µM)	0.0868
Clc1ccc(C2(c3ccc(-c4cn[nH]c4)cc3)CCNCC2)cc1 (33.3333 µM)	0.285 (active)
CC(C)c1ccc(C(=O)c2cccs2)c(SCCCCCCCCN(C)C)n1 (33.3333 µM)	0.429
CN(C)CCCCC(=O)Nc1ccc(NC(=S)NC(=O)c2ccc(C(C)(C)C)cc2)cc1 [Tenovin-6] (33.3333 µM)	0.00938
Cc1nc2ccc(-n3ncc(C(=O)c4cc5ccccc5[nH]4)c3N)cc2[nH]1 (33.3333 µM)	0.562
CCN(CC)CCCCNc1ncc2cc(-c3c(Cl)cccc3Cl)c(NC(=O)NC(C)(C)C)nc2n1 (33.3333 µM)	0.425 (active)
CN1CCC(Nc2ncc3ncnc(Nc4ccc(F)c(Cl)c4)c3n2)CC1 [BIBX 1382 dihydrochloride] (33.3333 µM)	0.00366
COc1ccccc1OCCNCC(O)COc1cccc2[nH]c3ccccc3c12 (stereo not given) [Carvedilol] (33.3333 µM)	0.294

Source: the supplement of paper PMC9135407
